The text below walks through data of PubChem BioAssay AID743415 (Broad Institute, 2014).

Potency and affinity values are given separately. The source made the active and inactive calls.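 Rule for the calls: active = compounds lowering Shn3 expression whose fitted half-maximal concentration is at most twice the top valid dose; inconclusive = flat partial decrease or an invalid curve fit; inactive = the rest.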

A short description of this assay: Shn3 transcript knock-down in Clone20 cells – cell-based, qPCR, cherry-pick, dose response (AID 743415). As to conditions: Shn3 mRNA qPCR, overnight; series mostly up to 35 µM; relative Shn3 expression (fraction): at the top concentration. In general terms: Quantitative PCR measures a nucleic acid by following its amplification.
Take `CC(=O)N1c2ccc(S(=O)(=O)N3CCC(C(=O)N4CCN(c5cccc(C(F)(F)F)c5)CC4)CC3)cc2CC1C` (stereo unspecified): the “relative Shn3 expression (fraction)” value was 1.22 (inactive).

Take `CCOC(=O)C1CCCN(S(=O)(=O)c2ccc(S(=O)(=O)N3CCCC3)cc2)C1` (stereo unspecified): the “relative Shn3 expression (fraction)” value was 0.904 (inactive).

For the compound `CNc1ccccc1C(C)(C)c1cc(-c2cccc(OC)c2)no1`, the “relative Shn3 expression (fraction)” value is 1.16 (inactive).

Turning to `CCOc1cc(CNCCc2ccc(S(N)(=O)=O)cc2)ccc1OCc1ccccc1`, the “relative Shn3 expression (fraction)” value was 2.11 (inactive).

As for `CC(=O)Nc1ccc(OCC(=O)Nc2ccc(Cl)c(S(=O)(=O)N3CCOCC3)c2)cc1`, the “relative Shn3 expression (fraction)” value is 0.846 (inactive).

For the compound `CC1CCCC(NC(=O)c2cccc(S(=O)(=O)N3CCN(c4ccccc4)CC3)c2)C1C` (stereo unspecified), the “relative Shn3 expression (fraction)” value was 1.12 (inactive).

`COc1ccc(-c2cc(C(F)(F)F)nc(S(C)(=O)=O)n2)cc1`: the “relative Shn3 expression (fraction)” value is 0 (inactive).

Take `COc1ccc(C(=O)Nc2nc3ccccc3s2)c(OC)c1`: the “relative Shn3 expression (fraction)” value was 0.722 (inactive).

For the compound `O=C(COC(=O)c1n[nH]c2ccccc12)Nc1ccc(S(=O)(=O)N2CCCC2)cc1`, the “relative Shn3 expression (fraction)” value is 1.75 (inactive).

Turning to `Cc1cccc(NS(=O)(=O)c2ccc(C3CCCCC3)cc2)c1`, the “relative Shn3 expression (fraction)” value is 2.21 (inactive).

With `Cc1nc(NC(C)c2ccccc2)c2oc3ccccc3c2n1` (stereo unspecified), the “relative Shn3 expression (fraction)” value is 1.16 (inactive).

For `Cc1ccccc1C(=O)N1CCN(c2ccc(NC(=O)CSc3ccc(Cl)cc3)cc2)CC1`, the “relative Shn3 expression (fraction)” value is 2.02 (inactive).

For `CN(CC(=O)Nc1ccccc1Cl)C(=O)c1cccc(S(=O)(=O)N2CCN(c3ccccc3)CC2)c1`, the “relative Shn3 expression (fraction)” value was 1.95 (inactive).

As for `Cc1ccc(NC(=O)c2cc(S(=O)(=O)NCCC3=CCCCC3)ccc2F)cc1F`, the “relative Shn3 expression (fraction)” value is 1.86 (inactive).

In the case of `COCCNc1nc(NCc2ccc(C(C)C)cc2)c2sccc2n1`, the “relative Shn3 expression (fraction)” value was 1.75 (inactive).

On to `CC(C)CCOc1cccc(OCC(=O)Nc2ccncc2)c1`, for which the “relative Shn3 expression (fraction)” value is 1.53 (inactive).

As for `O=C(Nc1ccc(Cl)cc1)c1cc(S(=O)(=O)N2CCOCC2)cs1`, the “relative Shn3 expression (fraction)” value is 1.29 (inactive).

Take `COc1ccc(OC)c(NC(=O)CN(Cc2ccc(F)cc2)C2CCCCC2)c1`: the “relative Shn3 expression (fraction)” value is 1.71 (inactive).

For `CCCCOCCCNc1ncnc2c1[nH]c1ccccc12`, the “relative Shn3 expression (fraction)” value is 1.63 (inactive).

Regarding `CCC(C)c1ccc(S(=O)(=O)N2CCN(C(=O)c3ccc(Cl)c(S(=O)(=O)N4CCOCC4)c3)CC2)cc1` (stereo unspecified), the “relative Shn3 expression (fraction)” value was 1.15 (inactive).

With `Cc1ccc(CNC(=O)c2cc3c(C)nc4ccccc4c3o2)cc1`, the “relative Shn3 expression (fraction)” value is 1.06 (inactive).

Turning to `CCn1cc(CN(C)S(=O)(=O)c2ccc3ccccc3c2)c(C)n1`, the “relative Shn3 expression (fraction)” value was 1.25 (inactive).

As for `CCOC(=O)c1cn(CC(=O)Nc2cccc(Cl)c2C)nn1`, the “relative Shn3 expression (fraction)” value was 0.955 (inactive).

Regarding `CCN(CC)c1ccc(NC(=O)CN2C(=O)CSc3ncccc32)c(C)c1`, the “relative Shn3 expression (fraction)” value was 1.24 (inactive).

For the compound `CC(C)Cn1c(N)c(C(=O)COC(=O)C2Cc3ccccc3CN2S(C)(=O)=O)c(=O)n(C)c1=O` (stereo unspecified), the “relative Shn3 expression (fraction)” value was 1.08 (inactive).

Consider `COc1ccccc1NS(=O)(=O)c1cc(NC(=O)c2ccc(Cl)nc2)ccc1Cl`, for which the “relative Shn3 expression (fraction)” value was 0.652 (inactive).

As to `Cc1ccnc(SCC(=O)Nc2sc3c(c2C#N)CCCC3)n1`, the “relative Shn3 expression (fraction)” value was 1.33 (inactive).

Consider `O=C(CSc1c2c(nc3ccc(Cl)cc13)CCCC2)NCc1ccco1`, for which the “relative Shn3 expression (fraction)” value is 4.77 (inactive).

In the case of `COc1ccc(CC(=O)Nc2ccncc2Cl)cc1`, the “relative Shn3 expression (fraction)” value is 0.966 (inactive).

As for `Cn1c(=O)c2c(nc(NCc3ccco3)n2CCc2ccccc2)n(C)c1=O`, the “relative Shn3 expression (fraction)” value is 1.31 (inactive).

In the case of `Cc1ccc(NC(=O)c2ccc(Cl)c(N3C(=O)C=CC3=O)c2)cc1`, the “relative Shn3 expression (fraction)” value was 7.39 (inactive).

For `COc1ccccc1NC(=O)Cn1cc(C(=O)C2CC2)c2ccccc21`, the “relative Shn3 expression (fraction)” value is 1.44 (inactive).

As for `Cc1ccc(-c2csc(N3CCC(NS(=O)(=O)c4ccc5c(c4)OCCO5)CC3)n2)cc1`, the “relative Shn3 expression (fraction)” value was 1.51 (inactive).

Regarding `Cn1nc(CC(=O)Nc2ccc3c(c2)OCCO3)c2ccccc2c1=O`, the “relative Shn3 expression (fraction)” value was 1.02 (inactive).

With `CCOC(=O)c1oc2ccc(S(=O)(=O)n3nc(-c4ccc(OC)cc4)cc3N)cc2c1C`, the “relative Shn3 expression (fraction)” value is 1.18 (inactive).

On to `CCc1ccccc1NC(=O)COC(=O)c1c(C)nsc1NC`, for which the “relative Shn3 expression (fraction)” value was 1.31 (inactive).
